Results taken from PubChem BioAssay AID485341 (National Center for Advancing Translational Sciences (NCATS), 2010).
Screen size: about 330,000 compounds; about 1,700 (0.52%) were called active. Where a call stands in place of a potency, no number is given. Calls come from the whole dose curve; as a rule, active = well fitted inhibition curve with a large enough effect; inconclusive = small, poorly fitted or top-dose-only effect; inactive = no such curve, though single readings can be large or run the other way. The full list was thinned out, with actives kept by preference.

Molecular target: Beta-lactamase (Escherichia coli (strain K12)) (UniProt P00811)
Sequence (P00811 whole entry, looked up): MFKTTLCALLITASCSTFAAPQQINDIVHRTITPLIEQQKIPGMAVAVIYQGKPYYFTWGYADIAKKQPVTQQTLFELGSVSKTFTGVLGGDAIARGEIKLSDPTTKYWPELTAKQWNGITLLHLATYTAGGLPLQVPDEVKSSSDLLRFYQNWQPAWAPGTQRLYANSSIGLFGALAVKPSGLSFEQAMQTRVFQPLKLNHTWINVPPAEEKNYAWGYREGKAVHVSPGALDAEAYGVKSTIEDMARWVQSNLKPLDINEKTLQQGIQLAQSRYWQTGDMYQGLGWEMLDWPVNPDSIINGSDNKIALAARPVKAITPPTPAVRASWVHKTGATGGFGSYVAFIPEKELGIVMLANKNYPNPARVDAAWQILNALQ
Experiment: qHTS Inhibitors of AmpC Beta-Lactamase (assay without detergent); note: nearly all actives have a fitted effect of over 20% in size
Settings: AmpC nitrocefin hydrolysis, absorbance 480 nm, 0.0001% Triton; series mostly up to 57.1 µM
Procedure, shortened: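 20 mM phosphate pH 7.0 + 0.01% (detergent screen) or 0.0001% Triton X-100; 5.3 nM AmpC reagent; cpd preinc 15 min RT; nitrocefin (800 uM stock) to start; A480 q20 s × 4 min; Activity was normalised to no-enzyme and no-compound control wells.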
Potency is the fitted concentration of half-maximal effect.

Structure (SMILES)	Potency
O=C(CSc1ccccc1)Nc1cccc(S(=O)(=O)N2CCCCC2)c1	inactive
CN1C(=O)C(CC(N)=O)N(NC(=O)c2ccc(Cl)cc2)C1=S (configuration not stated)	inactive
CC(C)CCN1C(=O)c2ccc(C(=O)Nc3cccc(S(N)(=O)=O)c3)cc2C1=O	inactive
CC1=CC2=NC(=O)CC(C)(C(=O)N(CC(=O)NC(C)(C)C)Cc3ccccc3)N2C=C1 (configuration not stated)	inactive
CCN(CC)S(=O)(=O)c1ccc(CNC(=O)CN2C(=O)NC3(CCc4ccccc43)C2=O)cc1 (configuration not stated)	inactive
COC(=O)C1=C(Nc2ccc(C)cc2)C=C(C)C(C(=O)OC)C1c1ccc(F)cc1 (configuration not stated)	inactive
Cc1ccc(N2C(=O)C3N=NN(CC(=O)N4N=C(c5cccc6ccccc56)CC4c4ccccc4)C3C2=O)cc1 (configuration not stated)	inactive
COC(=O)C1=C(Nc2ccc(OC)cc2)C=C(C)C(C(=O)OC)C1c1ccc(C)cc1 (configuration not stated)	inactive
CC(=O)c1c(C)c[nH]c1C	inactive
O=C(Cn1nc(Cc2cccnc2)c2ccccc2c1=O)NCC1COc2ccccc2O1 (configuration not stated)	inactive
CCC(CC)C(=O)N1CC(=O)Nc2ccc(Br)cc2C1c1ccccc1 (configuration not stated)	0.891 µM (active)
O=C(NCc1ccc(Cl)cc1)C1CCN(S(=O)(=O)c2cccs2)CC1	inactive
O=C(c1cc2cc(Br)cc(Br)c2oc1=O)N1CCOCC1	inactive
CCCCN(C(=O)C1CCC1)c1c(N)n(Cc2ccccc2)c(=O)[nH]c1=O	inactive
Cc1nnc(SCC2=C(C(=O)O)N3C(=O)C(NC(=O)Cn4nc(C)c(Cl)c4C)C3SC2)s1 (configuration not stated)	inactive
O=C(O)CN1c2cccc3cccc(c23)S1(=O)=O	inactive
COc1ccc(NC(=O)c2sccc2SCC#N)cc1	4.47 µM (active)
COc1ccccc1C(=O)COC(=O)COc1ccc(C#N)cc1	inactive
O=S(=O)(c1ccc(SCc2ccccc2)nc1)N1CCCCCC1	inactive
CC(NC(=O)COC(=O)c1cc(=O)[nH]c2ccccc12)c1ccccc1 (configuration not stated)	inactive
CCn1c2ccccc2c2cc(NC(=O)Nc3ccc([N+](=O)[O-])cc3C)ccc21	inactive
CN(CCC1CCOCC1)C(=O)CC1C(=O)NCCN1Cc1cccc(F)c1 (configuration not stated)	inactive
O=C(CN1C(=O)/C(=C\c2ccc(C(F)(F)F)cc2)Sc2ccccc21)NCc1ccco1	10 µM (active)
Cc1cc(NC(=O)COn2nnc3ccccc32)no1	inactive
Cc1cc2ccccc2n1CCNC(=O)COc1ccc2ccccc2c1	10 µM (active)
Cc1ccc(NC(=O)CC2C(=O)N(Cc3ccccc3)C(=S)N2NC(=O)c2cccc(F)c2)c(C)c1 (configuration not stated)	31.6 µM (active)

Structure (SMILES)	Potency
CC(C)CN(C(=O)COC(=O)c1ccc(Cl)c(N)c1)c1c(N)n(Cc2ccccc2)c(=O)[nH]c1=O	28.2 µM (active)
CCCNS(=O)(=O)c1ccc(CCC(=O)N2CCCC2)cc1	inactive
CCOC(=O)c1sc(NC(=O)CSc2n[nH]c(CC)n2)nc1C	inactive
COc1ccc(CNC(=O)CN2C(=O)NC3(CCCc4sccc43)C2=O)cc1 (configuration not stated)	inactive
Cn1nccc1/C=N\NC(=O)c1ccc(Cl)cc1	inactive
N#CCC(=O)Nc1ccc(C(=O)OCC(=O)Nc2sc3c(c2C#N)CCCC3)cc1	14.1 µM (active)
CNC[C@H]1Oc2c(NC(=O)C3CCCCC3)cccc2C(=O)N([C@H](C)CO)C[C@@H]1C	inactive
O=C1OC(OC(=O)c2ccccc2Br)C(N2CCOCC2)=C1Cl (configuration not stated)	4.47 µM (active)
NS(=O)(=O)c1ccc(CNC(=O)c2cccc(Oc3ccccc3)c2)cc1	inactive
CCOC(=O)N1CCN(Cc2oc(CO)cc(=O)c2O)CC1	inactive
COC(=O)Nc1ccc(S(=O)(=O)N2CCN(CCN3C(=O)C4C5C=CC(C5)C4C3=O)CC2)cc1 (configuration not stated)	inactive
CSCC[C@H](NC(=O)N1CCn2c1nc1ccccc12)C(=O)NCc1ccc2c(c1)OCO2	inactive
O=C(CSc1nc2ccccc2c(=O)[nH]1)Nc1nc(-c2ccc(Br)cc2)cs1	inactive
CCOC(=O)N1CCN(C(=O)CSc2nnc(-c3c[nH]c4ccccc34)n2CCOC)CC1	inactive
CCOc1ccc(N2C(=O)CN(c3cccc4ccccc34)C2=S)cc1	10 µM (active)
Fc1cccc(Cc2noc(CN3CCN(c4cnccn4)CC3)n2)c1	inactive
CC(C)(C)NC(=O)NC(=O)COC(=O)Cc1c(F)cccc1Cl	inactive
O=C(NCCc1csc(-c2ccccc2)n1)c1ccccc1F	inactive
O=C(OCC1O[C@@H](OC(=O)c2cc(O)c(O)c(O)c2)[C@@H](OC(=O)c2cc(O)c(O)c(O)c2)[C@@H](OC(=O)c2cc(O)c(O)c(O)c2)[C@@H]1OC(=O)c1cc(O)c(O)c(O)c1)c1cc(O)c(O)c(O)c1 (some centres not stated)	1 µM (active)
Cc1nc(SCC(=O)N2CC(=O)Nc3ccccc32)c2c(C)c(C)sc2n1	inactive
CCn1nnc(NC(=O)c2c(OC)cccc2OC)n1	inactive
O=C1C(Cl)=C(N2CCOCC2)C(=O)N1c1ccccc1	inactive
C=CC1=C(C(=O)O)N2C(=O)[C@@H](NC(=O)/C(=N\OCC(=O)O)c3csc(N)n3)[C@H]2SC1	2 µM (active)
CCn1c(SCC(=O)Nc2ccc(OC)c(OC)c2)nnc1-c1c[nH]c2ccccc12	0.631 µM (active)
CN(C)Cc1c(O)ccc2c(=O)c(-c3ccccc3Cl)coc12	inactive
CCN1CCN(Cc2nc3c(c(=O)n(C)c(=O)n3C)n2CC(=O)c2ccccc2)CC1	1.58 µM (active)

Structure (SMILES)	Potency
COc1ccc(N2CCN(C(=O)CNC(=O)c3ccc(Br)o3)CC2)cc1	inactive
CC(C)(C)OC(=O)C1=C(CO)CS[C@@H]2[C@H](NC(=O)Cc3ccccc3)C(=O)N12	inactive
Cn1cc(C(=O)NCc2ccccc2F)cn1	inactive
COC(=O)[C@]1(Cc2ccccc2)N[C@H](CN(C)S(=O)(=O)c2ccc(OC(F)(F)F)cc2)[C@@H]2C(=O)N(Cc3ccccc3)C(=O)[C@@H]21	inactive
COC(=O)c1ccc(NC(=O)CSc2nnc(Cc3cccn3C)n2-c2ccc(F)cc2)cc1	inactive
Cc1ccc(N(CC(=O)Nc2cc(C)cc(C)c2)S(=O)(=O)c2cccc3nonc23)cc1	15.8 µM (active)
N#Cc1c(NC(=O)CCCl)sc2c1CCCCC2	inactive
Cc1cc(C)cc(C(=O)NC2C(=O)N3C(C(=O)O)=C(CSc4nnc(C)s4)CSC23)c1 (configuration not stated)	inactive
Cc1ccccc1-c1nc(CS(=O)(=O)CC(=O)NC(C)c2ccccc2)c(C)o1 (configuration not stated)	inactive
Cc1cc(-c2nnc(CCC(=O)NC(c3ccccc3)c3ccccc3)o2)no1	inactive
O=C(NCCc1ccco1)C(=O)NCCC1CCCCN1S(=O)(=O)c1ccccc1 (configuration not stated)	inactive
O=c1cc(CO)oc(C(Nc2cccc(C(F)(F)F)c2)c2ccccn2)c1O (configuration not stated)	inactive
CCNC(=O)NC(=O)C(C)OC(=O)C1CCN(S(=O)(=O)c2ccccc2F)CC1 (configuration not stated)	inactive
CCC(C)Cn1c(O)cc2nn(-c3nc4ccccc4s3)c(=O)c-2c1C (configuration not stated)	17.8 µM (active)
COc1ccccc1NC(=O)CSc1nnc(Cc2cccn2C)n1-c1ccc(F)cc1	1.41 µM (active)
COc1cccc2c1OCC1COc3c(c(=O)n(C)c(=O)n3C)C21 (configuration not stated)	inactive
CC(C)c1ccc(Nc2nnc(SCC(=O)c3nnc(-c4ccccc4)o3)s2)cc1	25.1 µM (active)
N#CCC(=O)N/N=C/c1cn(Cc2ccc3ccccc3c2)c2ccccc12	inactive
Cn1c2c(c(=O)n(C)c1=O)CN(Cc1ccco1)CN2	inactive
COc1ccc(NC(=O)CSc2nc(C)cs2)cc1	inactive
Clc1cccc(CN2COc3c(cc(Cl)c4cccnc34)C2)c1	35.5 µM (active)
Cc1ccc(NC(=O)CCCNC(=O)c2ccc(Cl)cc2)cc1S(=O)(=O)N1CCCCC1	inactive
Cc1ccc(Cc2cnc(N)s2)o1	inactive
COc1ccc(CC(=O)N[C@@H]2c3cc(OC)c(OC)cc3C[C@H]2OCc2ccccc2)cc1	inactive
Cn1c(=O)c2c(SCC(=O)N3CCOCC3)nc(C3CC3)nc2n(C)c1=O	10 µM (active)
Cn1c(=O)c2c(nc(NCCNC(=O)c3ccco3)n2Cc2ccccc2F)n(C)c1=O	inactive

Structure (SMILES)	Potency
C/C(CC(C)C)=N\Oc1nc(C)cc(C)n1	inactive
COCCNC(=O)Cn1cc2c(n1)CCCCC2	inactive
CCCCn1c(N)c(N(CCOC)C(=O)COc2c(C)cccc2C)c(=O)[nH]c1=O	inactive
COc1cc(OC)cc(C(=O)NNC(=O)CNC(=O)c2ccc(Br)o2)c1	inactive
COc1cccc(CNC(=O)C2CCN(S(=O)(=O)c3cccc4cccnc34)CC2)c1	inactive
COc1ccc(-c2nc(CCNC(=O)c3ccc(Br)o3)cs2)cc1	44.7 µM (active)
CC(C)c1nc2sc3c(c2c(=O)n1N)CC(C)(C)OC3	inactive
COc1ccc(C)cc1Nc1nc(C)nc2c1oc1ccccc12	inactive
Cn1c(-c2ccc(F)cc2)cnc1SCC(=O)NCc1ccco1	inactive
CC(C)CC1(C)NC(=O)N(CC(=O)Nc2ccc3c(c2)OCCO3)C1=O (configuration not stated)	inactive
Cc1c(Cl)cccc1NC(=O)CC1SC(=NCC2CCCO2)NC1=O (configuration not stated)	inactive
COc1cccc(CNC(=O)CN(C)S(=O)(=O)c2ccc3c(c2)c(=O)n(C)c(=O)n3C)c1	inactive
O=C(Cn1cc2c(n1)CCCCC2)NCCN1CCOCC1	inactive
Cc1csc(=O)n1CC(=O)OCC(=O)N(CC(C)C)c1c(N)n(Cc2ccccc2)c(=O)[nH]c1=O	inactive
Cc1ccc(S(=O)(=O)N(Cc2ccccc2)c2ccccn2)cc1[N+](=O)[O-]	inactive
O=C(CSc1nnc(-c2c[nH]c3ccccc23)n1-c1ccc(F)cc1)NCc1ccco1	inactive
O=C(CCCn1c(=O)oc2ccccc21)Nc1cccnc1	inactive
Cc1cc(Nc2cccc(F)c2)n2ncnc2n1	inactive
Cc1nc(N2CCCC2C(=O)O)c2oc3ccccc3c2n1 (configuration not stated)	inactive
Cc1ccc(N=Cc2c(O)cc(C)oc2=O)c(C)c1	inactive
O=C(CSc1nc(O)c(Cc2ccccc2)c(=O)[nH]1)Nc1nc2c(s1)CCCC2	inactive
Cc1ccc(CNC(=O)CC(NC(=O)c2ccccc2)c2ccccc2)cc1 (configuration not stated)	inactive
CCOC(=O)c1sc(NC(=O)CSc2nc(O)c(Cc3ccccc3)c(=O)[nH]2)nc1C	15.8 µM (active)
O=C(CCc1ccccc1F)N1CCN(c2ccccc2)CC1	inactive
